Bioassay records as filed in PubChem BioAssay.
TWEAK Fn14 block: inhibitors of TWEAK-Fn14 interaction signaling; 360,000 compounds, 2% hits; inhibition, % at 10 µM; TWEAK-stimulated Fn14 reporter cells, luciferase luminescence, 8 h; in the data active = inhibition above about 50%
TRPM1 prom inh: reduces MITF-dependent TRPM1 promoter luciferase signal; SK-MEL-5 TRPM1 promoter luciferase, 24 h; inhibition, % at 12.5 µM; 330,000 compounds, 0.83% hits; AID 488899;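 active = mean inhibition across replicates of 60% or more, whatever share of single replicates reaches that level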
EBV LMP1 NFkB: reduces LMP1-driven NF-kappaB luciferase signal; LMP1-induced NF-kappaB luciferase reporter cells, luminescence; inhibition, % at 12.5 µM; 350,000 compounds, 0.69% hits; in the data active = inhibition above about 41%;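 also: 0% = neutral control wells and 100% = reference inhibitor control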
Peg3 promoter: inhibitors of Peg3 promoter; HeLa PEG-Prom luciferase reporter, luminescence, overnight; inhibition, % at 20 µM; 360,000 compounds, 1.7% hits; AID 588405;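 active = inhibition of at least 50% at 20 µM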
Shn3 inh set2: reduces Shn3 3'UTR luciferase signal in osteoblasts | Clone20 osteoblast Shn3 3'UTR firefly luciferase, 24 h | inhibition, % at 12.5 µM | 360,000 compounds, 0.52% hits | AID 588674;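 active = mean inhibition of at least 75% with every replicate also reaching 75%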;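 also: 0% = median of neutral control wells and 100% = pilot-screen positive control compound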
TROY signal inh: TROY signaling inhibition; Q293 LMP1-TROYcd NF-kB luciferase reporter, 4 h; inhibition, % at 10 µM; 360,000 compounds, 0.98% hits; AID 1347056;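 active = compounds whose plate-normalised and pattern-corrected inhibition of the luciferase reporter signal at the single screening dose is 50% or more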
* = called active by the depositor; ? = inconclusive; / = not tested or not shown. This is a sample that favours compounds with a hit; in the whole collection about 4.1% have one here.

SMILES	TWEAK Fn14 block	TRPM1 prom inh	EBV LMP1 NFkB	Peg3 promoter	Shn3 inh set2	TROY signal inh
CCOC(=O)c1sc(=NC(=O)c2cccs2)n(C)c1C	29.7	-41.1	-29.6	-281.7	-83.4	-33.7
Cc1ccccc1OCc1nc2ccccc2c(=O)n1/N=C/c1cn[nH]c1-c1ccccc1	10.3	-26.4	1.1	39.6	-38.6	-31.5
O=C(Nc1nc(-c2cc3ccccc3o2)cs1)c1ccc(S(=O)(=O)N2CCCC2)cc1	83.0*	42.6	12.3	-9.5	77.4	39.1
COCc1cc(=O)[nH]c(SCCS(=O)(=O)c2ccc(Cl)cc2Cl)n1	55.4*	8.6	5.2	45.9	57.7	12.8
CC(=O)Nc1ccc(C=NNC(=O)c2ccc(NS(=O)(=O)c3cccs3)cc2)cc1	-11.9	-2.2	7.7	99.8*	-0.4	7.6
O=C(Nc1ccc([N+](=O)[O-])cc1)Nc1ccc(OC(F)F)c(Cl)c1	82.3*	75.6*	68.3*	99.5*	87.7*	60.9*
c1cnc2ccc3ncccc3c2c1	-0.3	-2.0	-1.5	-52.6	-8.6	0.7
O=C(c1cc(-c2ccc(Cl)cc2Cl)on1)N1CCCCCC1	23.5	-46.1	-25.8	-288.4	-50.0	-0.6
O=C(O)c1[nH]c2ccc(Cl)cc2c1CC(=O)N1CCN(C(=O)c2ccco2)CC1	-7.3	10.2	2.9	-2.8	1.0	-0.8
N#Cc1c(N)n(-c2ccc(N)cc2)c2nc3ccccc3nc12	-16.1	-4.7	3.3	12.0	0.1	-6.8
Cc1ccc(NC(=O)CCc2c(C)nn(-c3ccc(N4CCCCC4)nn3)c2C)cc1	-53.5	-30.8	-17.7	77.3*	-25.5	-34.4
C[C@H](CO)N1C[C@H](C)[C@@H](CN(C)S(=O)(=O)c2cccs2)Oc2c(NS(=O)(=O)c3cn(C)cn3)cccc2C1=O	5.0	-11.5	-4.6	-4.7	-16.5	2.2
C=CC[C@@H](CC(=O)N(CCO)Cc1ccccc1)C(=O)NC[C@@H](OC(=O)[C@@H](CC=C)Cc1ccc(F)cc1)c1ccccc1	5.6	9.8	2.0	28.8	9.3	7.8
Cn1cc([N+](=O)[O-])c(C(=O)N2CCCCCC2)n1	8.4	-11.5	4.6	0.3	9.8	-15.9
Cc1cc(C)nc(NC(N)=NCCc2ccccc2)n1	25.1	65.4*	29.9	34.8	27.0	14.0
COc1cccc(C(=O)Nc2cccc(-c3nnc(-c4ccccc4)o3)c2)c1	20.6	-28.8	-2.3	-10.4	8.5	32.1
CN(C)c1ccc(NC2=C(Cl)C(=O)c3ccccc3C2=O)cc1	102.0*	101.6*	19.9	100.2*	98.1*	42.5
c1ccc(-c2nnc(-c3ccccc3)c(-c3c[nH]c4ccccc34)n2)cc1	16.3	-17.1	-6.1	24.0	2.2	-50.0
COc1ccc2c(c1)c(CC(=O)OCC(N)=O)c(C)n2C(=O)c1ccc(Cl)cc1	25.0	-12.7	1.3	13.6	-6.2	53.8*
Cc1ccc(S(=O)(=O)N(C(=O)c2ccncc2)c2ccc(OC(=O)c3ccncc3)cc2)c(C)c1	50.4*	6.6	18.0	52.5*	1.9	48.5
Cc1ccc(S(=O)(=O)N(C(=O)c2ccncc2)c2ccc(OC(=O)c3ccncc3)cc2)cc1	41.3	16.0	11.0	16.9	-1.4	41.0
CCOc1ccc(-c2cc(C(=O)NCCCn3ccnc3)c3cc(Br)ccc3n2)cc1	-22.4	?	-8.7	106.0*	-4.2	-69.4
Cc1cc(N2C(=O)Cc3ccccc3C2=O)ccc1C(C)C	6.8	-7.4	-1.8	-13.4	35.7	-31.5
COc1ccc(CC(=O)Nc2ccc3c(c2)OC2(CCCC2)O3)c(OC)c1	-12.0	/	8.1	4.1	17.0	-13.2
COc1ccc(NC(=O)c2cc(-c3cccc(OC)c3)on2)cc1	-5.8	-20.4	-3.3	-48.8	-1.9	-11.0
SMILES	TWEAK Fn14 block	TRPM1 prom inh	EBV LMP1 NFkB	Peg3 promoter	Shn3 inh set2	TROY signal inh
O=c1oc2ccccc2cc1-c1nc2c(s1)CCCC2	83.7*	15.9	32.1	-39.7	19.4	65.7*
O=C(CN1C(=O)S/C(=C/c2cccnc2)C1=O)N1CCOCC1	-28.2	-6.3	0.7	14.6	0.3	-82.6
c1ccc2c(C3CCO3)cccc2c1 (stereo unspecified)	-4.2	-6.9	4.0	1.8	0.8	-0.7
Cn1cccc1C(=O)NNC(=O)COc1ccc(C#N)cc1	-11.0	-0.7	-1.8	74.1*	-2.1	0.7
CCCCCCC(=O)N(O)C1CC(=O)N(Cc2ccccc2)C1=O (stereo unspecified)	-79.7	5.2	51.8*	35.4	-23.0	-16.4
O=C(N/N=C(\Cc1ncc[nH]1)c1ccccc1)c1cccnc1	-12.3	7.8	9.8	18.1	10.8	3.6
